Assay outcomes: PubChem BioAssay, Broad Institute
IDE exosite FP: exo-site inhibitors of human insulin-degrading enzyme; purified IDE, FL-6b probe fluorescence polarization; active compounds read low; AID 1259349; hit rate 6.3% among 17,000; z-score at 20 µM; P14735;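 active = z-score of -3 or lower, meaning strong loss of probe binding signal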;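 note: His-tagged human IDE residues 42-1019 made in E. coli with 30 nM FL-6b probe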
A number is an active result. The entries come from a sample that favours hits as a whole.

Screening O=C(Nc1ccc(F)cc1)N1CC(=O)N2[C@H](CO)[C@@H](c3ccc(-c4ccccc4)cc3)[C@H]2C1 returned IDE exosite FP inactive.
For CCS(=O)(=O)N1CC2(CN(C(=O)NC(C)C)[C@H](CO)c3c2c2ccc(OC)cc2n3C)C1 the results were IDE exosite FP inactive.
`CCCC#Cc1ccc([C@H]2[C@@H](C#N)N(C(=O)C3CCCC3)[C@H]2CO)cc1` gave IDE exosite FP inactive.
`Cc1ccc(-c2ccc([C@@H]3[C@@H](CO)N4C(=O)CN(C(=O)c5ccccc5)C[C@H]34)cc2)cc1` gave IDE exosite FP inactive.
CCCC#Cc1ccc([C@H]2[C@@H](CO)N3C(=O)CN(C(=O)CN4CCOCC4)C[C@H]23)cc1 was read as IDE exosite FP inactive.
Screening N#C[C@H]1[C@H](c2ccc(-c3cccc(F)c3)cc2)[C@H](CO)N1C(=O)c1cccnc1 returned IDE exosite FP -6.
Screening Cc1cccc(-c2ccc([C@@H]3[C@@H](CO)N4CCCCN(C(=O)c5cccnc5)C[C@H]34)cc2)c1 returned IDE exosite FP -4.3.
Screening COc1ccccc1-c1ccc([C@H]2[C@H]3CN(S(=O)(=O)c4cn(C)cn4)CCCCN3[C@H]2CO)cc1 returned IDE exosite FP inactive.
Screening C[C@H]1CCCCO[C@@H](CN(C)C(=O)CCCN(C)C)[C@@H](C)CN([C@@H](C)CO)C(=O)c2cc(NS(=O)(=O)c3ccc(Cl)cc3)ccc2O1 returned IDE exosite FP inactive.
`O=C(NC[C@H]1[C@H](c2ccccc2)[C@H](CO)N1CC1CCCC1)c1ccncc1` gave IDE exosite FP inactive.
O=S(=O)(c1ccc(F)cc1)N1C[C@H]2[C@@H](c3ccccc31)[C@@H](CO)N2Cc1ccccc1Cl was read as IDE exosite FP inactive.
For CN1C(=O)c2cc(NS(C)(=O)=O)ccc2OC[C@H]2O[C@H](CC(=O)N3CCOCC3)CC[C@H]21 the results were IDE exosite FP inactive.
Screening CO[C@H]1CN(C)C(=O)c2cc(NC(=O)c3ccc(Oc4ccccc4)cc3)ccc2OC[C@@H](C)NC[C@H]1C returned IDE exosite FP -7.9.
Screening CN1C(=O)c2cc(NC(=O)Nc3ccccc3F)ccc2OC[C@H]2O[C@@H](CC(=O)NCCc3ccncc3)CC[C@H]21 returned IDE exosite FP inactive.
Screening COc1cccc(-c2ccc([C@@H]3[C@@H](CO)N4CCCCN(C(=O)c5ccc6c(c5)OCO6)C[C@@H]34)cc2)c1 returned IDE exosite FP inactive.
`CC(C)CC#Cc1ccc([C@H]2[C@H](CO)N3C(=O)CN(C(=O)c4cccc(F)c4)C[C@@H]23)cc1` gave IDE exosite FP inactive.
Screening CCCNC(=O)N1CC(=O)N2[C@@H](CO)[C@H](c3ccc(C#Cc4ccccc4)cc3)[C@@H]2C1 returned IDE exosite FP -11.
Screening COc1ccc(C(=O)Nc2ccc3c(c2)C(=O)N(C)[C@H]2CC[C@H](CC(=O)NCC4CC4)O[C@H]2CO3)cc1 returned IDE exosite FP -3.6.
CN1CCCCN2[C@H](CO)[C@H](c3ccc(C#Cc4ccccc4F)cc3)[C@@H]2C1 was read as IDE exosite FP -5.5.
COc1ccc2c3c(n(C)c2c1)[C@@H](CO)N(C)CC31CN(S(=O)(=O)c2cccc(C)c2)C1 was read as IDE exosite FP inactive.
For O=C(Nc1ccc(F)cc1)N1CC(=O)N2[C@H](C1)[C@@H](c1ccc(-c3ccc(F)cc3)cc1)[C@@H]2CO the results were IDE exosite FP inactive.
Screening COc1ccc(-c2ccc([C@@H]3[C@@H](CO)N4C(=O)CN(C(=O)C5CC5)C[C@@H]34)cc2)cc1 returned IDE exosite FP inactive.
Screening O=C(NC1CCCC1)N1CC(=O)N2[C@H](CO)[C@@H](c3ccc(/C=C/c4ccccc4)cc3)[C@H]2C1 returned IDE exosite FP -9.5.
COc1ccc(NC(=O)N2CC(=O)N3[C@@H](CO)[C@H](c4ccc(/C=C/c5ccccc5)cc4)[C@@H]3C2)cc1 was read as IDE exosite FP inactive.
Screening CCCC(=O)Nc1ccc2c(c1)OC[C@@H](C)N(CC1CCOCC1)C[C@@H](C)[C@@H](OC)CN(C)C2=O returned IDE exosite FP inactive.
Screening CCC(=O)N1[C@H](CO)[C@H](c2ccc(-c3cccc(OC)c3)cc2)[C@@H]1CNC(C)=O returned IDE exosite FP inactive.
`N#C[C@@H]1[C@@H](c2ccc(-c3cccc(F)c3)cc2)[C@H](CO)N1S(=O)(=O)c1cccc(F)c1` gave IDE exosite FP inactive.
`C[C@H]1CN([C@@H](C)CO)C(=O)c2ccccc2-c2ccccc2CO[C@H]1CN(C)S(=O)(=O)c1cn(C)cn1` gave IDE exosite FP inactive.
Cc1ccc(S(=O)(=O)N2C[C@@H]3N[C@H](C2)C3c2ccc(-c3ccc(C(=O)N(C)C)cc3)cc2)cc1 (some centres not stated) was read as IDE exosite FP inactive.
For N#Cc1ccc(-c2ccc([C@H]3[C@H](CO)N4CCCCN(S(=O)(=O)c5ccccc5)C[C@@H]34)cc2)cc1 the results were IDE exosite FP inactive.
`CC(C)C#Cc1ccc([C@H]2[C@H]3CN(Cc4ccccn4)CCCCN3[C@H]2CO)cc1` gave IDE exosite FP inactive.
Screening C[C@@H]1CCCCO[C@H](CN(C)C(=O)C2CCCCC2)[C@H](C)CN([C@@H](C)CO)C(=O)c2cc(NS(=O)(=O)c3ccccc3)ccc2O1 returned IDE exosite FP inactive.
Screening COc1ccc(-c2ccc([C@@H]3[C@H]4CN(C(=O)C5CCC5)CC(=O)N4[C@H]3CO)cc2)cc1 returned IDE exosite FP inactive.
For CCCC#Cc1ccc([C@H]2[C@@H](CO)N3CCCCN(Cc4ccncc4)C[C@@H]23)cc1 the results were IDE exosite FP inactive.
For CN(C)CC#Cc1ccc([C@@H]2[C@@H](CO)N3CCCCN(C(=O)c4ccc5c(c4)OCO5)C[C@@H]23)cc1 the results were IDE exosite FP inactive.
For COc1cccc(-c2ccc([C@H]3[C@@H](CO)N4C(=O)CN(C(=O)NC(C)C)C[C@@H]34)cc2)c1 the results were IDE exosite FP -5.42.
For COc1ccccc1-c1ccc([C@H]2[C@@H](CO)N(C(=O)c3cccc(F)c3)[C@H]2C#N)cc1 the results were IDE exosite FP -4.21.
Screening Cc1ccccc1S(=O)(=O)N1CC(=O)N2[C@@H](CO)[C@H](c3ccc(C#CCC4CCCC4)cc3)[C@@H]2C1 returned IDE exosite FP inactive.
CC(C)C#Cc1ccc([C@H]2[C@H](CO)N3C(=O)CN(C(=O)Cc4cccnc4)C[C@@H]23)cc1 was read as IDE exosite FP inactive.
COc1cccc(-c2ccc([C@H]3[C@H](CO)N4CCCCN(C(=O)c5ccc6c(c5)OCO6)C[C@@H]34)cc2)c1 was read as IDE exosite FP inactive.
For CN(C)C(=O)c1cccc(-c2ccccc2[C@H]2[C@@H](C#N)N(C(=O)C3CCC3)[C@H]2CO)c1 the results were IDE exosite FP inactive.
Screening CO[C@H](CN(C)C(=O)c1ccccc1F)[C@@H](C)CN([C@@H](C)CO)S(=O)(=O)c1ccc(F)cc1 returned IDE exosite FP inactive.
COc1ccccc1-c1cnc2c(c1)C(=O)N([C@H](C)CO)C[C@H](C)[C@H](CN(C)C(=O)CC1CC1)O2 was read as IDE exosite FP inactive.
`Cc1ccc(-c2ccc([C@@H]3[C@@H](CO)N4C(=O)CN(C(=O)Nc5ccc(F)cc5)C[C@H]34)cc2)cc1` gave IDE exosite FP inactive.
For O=C(c1ccc(F)cc1)N1CC(=O)N2[C@H](C1)[C@H](c1ccc(-c3ccccc3F)cc1)[C@@H]2CO the results were IDE exosite FP inactive.
For O=C(Nc1ccc(F)cc1)N1CC(=O)N2[C@@H](CO)[C@@H](c3ccc(-c4ccc(F)cc4)cc3)[C@@H]2C1 the results were IDE exosite FP inactive.
For N#C[C@H]1[C@H](c2ccc(C#CCC3CCCC3)cc2)[C@H](CO)N1C(=O)CN1CCOCC1 the results were IDE exosite FP inactive.
`COCC(=O)Nc1ccc2c(c1)[C@@H]1C[C@H](CC(=O)N3CCOCC3)O[C@@H](CO)[C@@H]1O2` gave IDE exosite FP inactive.
`O=C(NC1CCCC1)N1CC(=O)N2[C@H](CO)[C@H](c3ccc(-c4cccnc4)cc3)[C@@H]2C1` gave IDE exosite FP -3.37.
